System: XIP peptide (Xip251-270)
Assay: compounds binding XIP fragment 251-270 – biochemical, small-molecule microarray, fluorescence 635/667 nm, 0.5 µg/mL protein, primary screen (AID 1183)
Details: fluorescence 635 nm, higher = more signal

Structure (SMILES)	composite z-score
COCCNC(=O)OCC1CCCC2(CC(OC(=O)NCc3cccc4ccccc34)CC(CCC(=O)N[C@@H](C)C(=O)OC)O2)O1 (stereo partly drawn)	0.588
CC(C)CN1CCc2nc(-c3ccccc3)c3c(c2C1)CO[C@@H](C)C3	0.687
CC(CCN1CCCCc2nc(C)c(C)cc21)=NOC[C@@H](O)[C@H]1O[C@@H]2OC(C)(C)O[C@@H]2[C@H]1O	0.698

System: not listed separately
Assay: blood-stage malaria parasite viability loss – strain 3D7, DAPI fluorescence, 100 nL, primary screen (AID 1184);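 note: parasites grown inside human red blood cells in medium with human serum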
Details: P. falciparum 3D7 growth, 3 d, higher = more signal

Structure (SMILES)	z-score
C#CCCCON=C1C[C@@H](O)[C@@H](O)[C@@H]2[C@@H]3C(=O)N([C@@H](C)c4ccccc4)C(=O)[C@@H]3CC[C@@H]12	-0.913
COc1cccc([C@H]2Oc3ccc(OC)cc3C(=NO[C@@H](C)c3cc(-c4c(C)cc(C)cc4C)no3)[C@@H]2O)c1	-0.24
CO[C@@H]1COC(=O)[C@H](COCc2ccccc2)NC(=O)CC=C[C@@H](C)[C@H](OC)COC(=O)[C@@H](C)NC(=O)CC=C[C@H]1C	0.591
CC(=O)OC[C@H]1O[C@H](CC=NOCC[C@@H]2C=C[C@H](OC(C)=O)[C@@H](COC(C)=O)O2)C=C[C@@H]1OC(C)=O	0.256
CCN(CC)CC(O)CN1CCCCc2nc(C)c(C)cc21 (stereo not drawn)	0.694
CC(=O)OC[C@H]1O[C@H](CCON=C(C)C)C=C[C@@H]1OC(C)=O	1.48
CCOC(=O)[C@H](Cc1ccccc1)NC(=O)CCC1CC(OC(=O)NCCc2ccc(F)cc2)CC2(CCCC(COC(=O)NCCOc3ccccc3)O2)O1 (stereo partly drawn)	-1.7
COC(=O)[C@@H]1CC[C@H](C)[C@@H](c2ccc(C)cc2)N1C(=O)c1ccc(C=NO[C@@H](C)c2cc(-c3c(C)cc(C)cc3C)no2)cc1	-0.225
CCCC[C@H]1CN2[C@@H](CC[C@@H](C)[C@@H]2c2ccc(Br)cc2)C(=O)O1	-0.278
C=CC[C@@H]1C=CC(ON=C(C)C)[C@@H](CO)O1 (stereo partly drawn)	0.367
CCOC(=O)[C@H](Cc1ccccc1)NC(=O)CCC1CC(OC(=O)NCc2ccc3c(c2)OCO3)CC2(CCCC(COC(=O)NCCc3ccc(Cl)cc3)O2)O1 (stereo partly drawn)	-1.78
CCN1C(=O)[C@H]2[C@H]3[C@H](O)[C@H](O)CC(=NOCC(C)C)[C@H]3CC[C@H]2C1=O	1.82
CON=C[C@@H](OC)[C@H](C)C=CCC(=O)OC	-0.166
CC(CCN1CCc2nc(-c3ccccc3)c(-c3ccccc3)cc2C1)=NO[C@H](C)c1cn([C@H](CO)Cc2ccccc2)nn1	-0.618
CCOC(=O)[C@H](Cc1ccccc1)NC(=O)CCC1CC(OC(=O)NCc2cccc3ccccc23)CC2(CCCC(COC(=O)NCCOc3ccccc3)O2)O1 (stereo partly drawn)	-1.86
CC(=O)OC[C@H]1O[C@H](CC=NO[C@@H](C)c2cn([C@H](CO)Cc3ccccc3)nn2)C=C[C@@H]1OC(C)=O	-1.13
COc1ccc(OC[C@H]2CN3[C@@H](CC[C@@H](C)[C@@H]3c3ccc(Br)cc3)C(=O)O2)cc1	-1.32
CCc1cc2c(nc1CC)CCN(CCC(C)=NOCC[C@@H]1C=C[C@H](OC(C)=O)[C@@H](COC(C)=O)O1)C2	-0.876
CO[C@H]1COC(=O)CC=C[C@H](C)[C@H](OC)COC(=O)[C@@H](C)NC(=O)CC=C[C@@H]1C	-0.205
Cc1cc2c(nc1C)CCCCN2CC(O)CN1CCCc2nc(-c3ccc(Br)cc3)ccc21 (stereo not drawn)	0.528
CC(CCN1CCCc2nc(C)c(C)cc21)=NO[C@H](C)c1cn([C@@H]2COC[C@H]2O)nn1	0.612
Cc1ccc(C(C)C)n1C(=O)OC(C)(C)C	0.271
COC(=O)[C@@H]1CC[C@H](C)[C@@H](c2ccc(Br)cc2)N1C(=O)C(F)(F)F	-0.541
O=C1[C@H]2[C@H]3[C@H](O)[C@H](O)CC(=NOCc4ccccc4)[C@@H]3CC[C@H]2C(=O)N1c1cccc(Oc2ccccc2)c1	-0.129
CCCNC(=O)OC[C@H]1O[C@H](CCON=C2C[C@@H](O)[C@@H](O)[C@@H]3[C@@H]4C(=O)N(CC)C(=O)[C@@H]4CC[C@@H]23)C=C[C@@H]1Oc1ccc(OC)cc1	0.497
COc1cccc([C@H](O)Cn2cc(-c3ccc(CON=C(C)C)cc3)nn2)c1	-1.11
COC(=O)[C@@H]1CC[C@H](C)[C@@H](c2ccc(Br)cc2)N1	0.165
COc1ccc(O[C@H]2C=C[C@@H](c3ccccc3)O[C@@H]2CON=C2c3cc(OC)ccc3O[C@H](c3cccc(OC)c3)[C@H]2O)cc1	0.106
C[C@@H]1CC[C@@H](C(=O)O)N[C@H]1c1cccc(N2CCOCC2)c1	0.818
COc1ccc2c(c1)O[C@@H](c1cccc(C(F)(F)F)c1)[C@H](O)C2=O	0.142

From PubChem BioAssay
